Results reported in paper PMC7819943, “Rice protein-binding microarrays: a tool to detect cis-acting elements near promoter regions in rice”.
Over roughly 35,000 sequences, “fluorescence intensity (a.u.)” has its median near 10,000; the highest 2% begin near 52,000. The sample holds the highest values, similar sequences and a random draw of the others, so the mix is not that of the screen.

Each sequence was assayed against T1, OsWOX13 (Oryza sativa, UniProt Q5QMM3 1-267) (assay: protein-binding microarray (RPBM); PBS, 2% BSA, 51.3 ng/ul salmon testes DNA, 50 uM zinc acetate, 200 nM TF, 25 C, 1 h; high values mean tight binding). Conditions: protein: recombinant; tags: N-terminal polyhistidine and DsRed monomer fusion (pET32a); label: CyDye5-dUTP incorporated in the synthesized complementary strand; 3' TTTTT single-stranded linker to array surface; dsDNA, one strand shown.
T1 sequence: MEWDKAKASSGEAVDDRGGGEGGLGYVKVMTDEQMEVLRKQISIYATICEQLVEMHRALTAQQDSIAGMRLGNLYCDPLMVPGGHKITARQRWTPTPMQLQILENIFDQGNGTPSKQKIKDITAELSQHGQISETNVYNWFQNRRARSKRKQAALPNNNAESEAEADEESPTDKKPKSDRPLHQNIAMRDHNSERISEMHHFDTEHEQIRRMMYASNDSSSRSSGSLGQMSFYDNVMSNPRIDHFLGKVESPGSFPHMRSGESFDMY
Method in brief: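 Polyhistidine-tagged DsRed fusions of transcription factors, joined at the N-terminus, were expressed in E. coli BL21-CodonPlus and isolated on Ni–NTA. They were incubated at 200 nM for 1 h at 25 °C on a custom Agilent array, double-stranded and BSA-blocked, in PBS with 2% BSA, salmon testes DNA and 50 µM zinc acetate. The binding signal is per-feature fluorescence intensity (arbitrary units) read on an Axon 4000B scanner after washing.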

Row | Sequence | binding signal
1 | AATATGATTGCTTTGTGGGTGTATGGTTCATTTTCAATGGCGGAGTCACCTAGTGCAG | 47700 fluorescence intensity (a.u.)
2 | TTTAATTAATTGTAGGACAAGATAGCAAACGTGTGGCTACCGGAGTCACCTAGTGCAG | 59900 fluorescence intensity (a.u.)
3 | GGGTGTGTAAGGGTAGGTGGAGGGGTGGGTGATGCGAGATCGGAGTCACCTAGTGCAG | 4470 fluorescence intensity (a.u.)
4 | CTGCCTGTAAATTTCTGTGATTTGATGTTTGCCTCTGTTGCGGAGTCACCTAGTGCAG | 11300 fluorescence intensity (a.u.)
5 | GTTAACGACCAAAATTGGTAGCATCGACACCTCCCTGGGCCGGAGTCACCTAGTGCAG | 4240 fluorescence intensity (a.u.)
6 | AAAAGAAGTTAATTATAATTAATTGTGATAAGAGGATAGACGGAGTCACCTAGTGCAG | 29400 fluorescence intensity (a.u.)
7 | TTAAAATTAACTTTAAAATTTAAATTTAGATTTTAATTTTCGGAGTCACCTAGTGCAG | 25700 fluorescence intensity (a.u.)
8 | ACTTTTCAGTTACATCATCTCTAATTTCAATTGAAATCCACGGAGTCACCTAGTGCAG | 7120 fluorescence intensity (a.u.)
9 | CAAACGGGTAATTAACTGGGATTAATTTGCCATAAGCCGACGGAGTCACCTAGTGCAG | 53100 fluorescence intensity (a.u.)
10 | GACTTTAATGATGCTGACACCGGCTTAATTAGTATTGCGGCGGAGTCACCTAGTGCAG | 8560 fluorescence intensity (a.u.)
11 | AGTACTGTAGATAATAAAGTAAGTCACGAATAAAATAAATCGGAGTCACCTAGTGCAG | 50900 fluorescence intensity (a.u.)
12 | AATCATTTTCAGTTACAAATTAAATGGTGTTTCAATAGCTCGGAGTCACCTAGTGCAG | 6090 fluorescence intensity (a.u.)
13 | TAAATATATTGTCAAATTATATTTAATGTTTTATTTGATACGGAGTCACCTAGTGCAG | 3180 fluorescence intensity (a.u.)
14 | ACTTAATTAATTACGTGTTAATGGACTGCTCCGTTTTCCGCGGAGTCACCTAGTGCAG | 65500 fluorescence intensity (a.u.)
15 | TGTTAACCAGATTTATTATATTTGAAAATGTCACCTCCAACGGAGTCACCTAGTGCAG | 8160 fluorescence intensity (a.u.)
16 | TTGATTGATGGGAGTCTAACAAAGTGACAAAACTTAGCAACGGAGTCACCTAGTGCAG | 53900 fluorescence intensity (a.u.)
17 | AAAATTATGGATTGGATGATTAATCACTGATAGGTAGTACCGGAGTCACCTAGTGCAG | 56900 fluorescence intensity (a.u.)
18 | GCCATATGATTATTTAATCTGATCCGGAGGATTAAACAAGCGGAGTCACCTAGTGCAG | 14100 fluorescence intensity (a.u.)
19 | AAACAGACAAACTACACTAATTGTGATGACTCTGGATTTTCGGAGTCACCTAGTGCAG | 8340 fluorescence intensity (a.u.)
20 | TTGTAGATTTATACCTGTCCTAATCAGAGTATACTGTATTCGGAGTCACCTAGTGCAG | 3990 fluorescence intensity (a.u.)
21 | AACATTGATTAATATTGGTCAAAATATTTTCAACTCTAAACGGAGTCACCTAGTGCAG | 19200 fluorescence intensity (a.u.)
22 | TTTAGATAATTAATATTTAAATAATTATACTCTCGTTTTGCGGAGTCACCTAGTGCAG | 29600 fluorescence intensity (a.u.)
23 | TAAGTATCCTTGATTGATTGCCTGATCGATCAGCTGCTAGCGGAGTCACCTAGTGCAG | 55000 fluorescence intensity (a.u.)
24 | TGCTAGAATGATTTACGTTATGAAACTGAGGGAGTACATCCGGAGTCACCTAGTGCAG | 5380 fluorescence intensity (a.u.)

Row | Sequence | binding signal
25 | GATTAATTAATTAATCTCAATGATGGTAAATACATTCCCACGGAGTCACCTAGTGCAG | 63100 fluorescence intensity (a.u.)
26 | GTATTAATCATGTTTTATCATCTAACAACAACGAAAATACCGGAGTCACCTAGTGCAG | 7970 fluorescence intensity (a.u.)
27 | ATTGATTTAATGAAAATAATTTAATATTATAAATATTACTCGGAGTCACCTAGTGCAG | 35700 fluorescence intensity (a.u.)
28 | TGCTGGATTGTATTGATGTGTGTGCTTACCTAGTATAAATCGGAGTCACCTAGTGCAG | 3580 fluorescence intensity (a.u.)
29 | TGGACAACAATTCTTGATTGAATTTAATTAACGGATAACGCGGAGTCACCTAGTGCAG | 28000 fluorescence intensity (a.u.)
30 | ATCATAATGTGTATGCATGATTAGAGGGCGCAAATTTGTACGGAGTCACCTAGTGCAG | 14600 fluorescence intensity (a.u.)
31 | TGTGACATTTCCAATCACTAATTGATCAATTGCACAACAACGGAGTCACCTAGTGCAG | 38100 fluorescence intensity (a.u.)
32 | CCGTGATTAGCCATAAGTGCTACAGTAACCCACATGTGCTCGGAGTCACCTAGTGCAG | 57900 fluorescence intensity (a.u.)
33 | AGGTTGCAATCATTGGCCAGACGTTGCATGTCGTTGTTGACGGAGTCACCTAGTGCAG | 13700 fluorescence intensity (a.u.)
34 | ATTCTTAAATTGTTTTAACTAATACTTAATCAGCCATGAACGGAGTCACCTAGTGCAG | 7790 fluorescence intensity (a.u.)
35 | TTTAGACAGTAATTAAAGTCGAATTACATTGCATTGTTCGCGGAGTCACCTAGTGCAG | 40300 fluorescence intensity (a.u.)
36 | TTCTGAATGTGATTGAATTAATTGGACTTGCGTTGACCTTCGGAGTCACCTAGTGCAG | 59500 fluorescence intensity (a.u.)
37 | TGATGATTGGTTTCTTGGCCAATGGTTTGGTTGTTGTTTTCGGAGTCACCTAGTGCAG | 23100 fluorescence intensity (a.u.)
38 | AATTTTCTTATGATTAGCATTTCTATTGCTATTAGATGATCGGAGTCACCTAGTGCAG | 8930 fluorescence intensity (a.u.)
39 | TCTGATTGATGATGACGATGATGGCGGCTGTGCAGCTGAACGGAGTCACCTAGTGCAG | 47600 fluorescence intensity (a.u.)
40 | TATTGATTTAATGAAACTAATTTGGTATTATAAATATTACCGGAGTCACCTAGTGCAG | 32200 fluorescence intensity (a.u.)
41 | GAAAATTATGTACATCCTCCGCTTAAAGATGACTATGAATCGGAGTCACCTAGTGCAG | 4540 fluorescence intensity (a.u.)
42 | GAGATAAATGATCAACTAGTCCGTGAATTTGACACCGATGCGGAGTCACCTAGTGCAG | 7110 fluorescence intensity (a.u.)
43 | ACTAATTATAAATCAGAACGATTTATTAACTACTCAATAACGGAGTCACCTAGTGCAG | 24400 fluorescence intensity (a.u.)
44 | TAAAATTTGGAACTGAAATTTCTAACATTTCGGGTCCATCCGGAGTCACCTAGTGCAG | 4680 fluorescence intensity (a.u.)
45 | CTCGAGGTCAAATCTTGATTAATTATGCTAATTAACGCGACGGAGTCACCTAGTGCAG | 16800 fluorescence intensity (a.u.)
46 | GTCTTGTTCATAATAGACTGGACTCTTTGATTCCTGTGTGCGGAGTCACCTAGTGCAG | 3330 fluorescence intensity (a.u.)
47 | GCGTAATTAGGCGGAGAGATTATAGGGAGAGAGATCGCGACGGAGTCACCTAGTGCAG | 16700 fluorescence intensity (a.u.)
